Results from PubChem BioAssay.

These compounds were tested on Rat fibroblasts (CREF) (assay: Peg3 promoter luciferase inhibitors, potency, dose response, cell-based, HeLa, CREF/GAPDH counter-screen panel (AID 624167)). Details: CREF/GAPDH counter-screens; run 2, dose range 1, at 100 µM (top of the series).

Row | Structure (SMILES) | inhibition
1 | O=C(N/N=C/c1cccs1)c1n[nH]c2c1CCCC2 | 96.8%
2 | Cc1ccccc1OCC(O)CNC1CCC(NCC(O)COc2ccccc2C)CC1 (stereo not given) | 97.9%
3 | c1cc2c(cc1C1=NNC(=NC3CC3)SC1)OCCO2 | 91.3%
4 | CCOC(=O)c1cnc(Nc2nc3ccccc3o2)nc1C | 93%
5 | Cc1ccc2nc(NC(=O)c3ccccn3)sc2c1 | 95.5%
6 | CCOc1ccc(-c2ccc(SC)nn2)cc1 | 98.9%
7 | Cc1cccc(/C=N/Nc2ccc3ccccc3n2)c1 | 96.2%
8 | CN1CCN(c2ccc(-c3ccc4ccccc4n3)cc2)CC1 | 98.6%
9 | Cc1cc(C(=O)CN2C(=O)c3ccccc3S2(=O)=O)c(C)n1CC1CCCO1 (stereo not given) | 89.4%
10 | O=C1c2cccc3cc([N+](=O)[O-])cc(c23)C(=O)N1CCN1CCCC1 | 83%
11 | Cc1cc(C(=O)COC(=O)c2ccccc2O)c(C)n1Cc1cccs1 | 87.5%
12 | O=c1c(Cl)c(N2CCCCC2)cnn1-c1nc2ccccc2[nH]1 | 100%
13 | C(=NN1CCCCCC1)c1ccc2ccccc2n1 | 100%
14 | CC(=O)c1cccc(-c2ccnc3c2CC(C(=O)Nc2cccc(NS(C)(=O)=O)c2)O3)c1 (stereo not given) | 47.2%
15 | COc1ccc(/C=C/c2nc3ccccc3n2C)cc1 | 99.9%
16 | C(=NNc1ccc2ccccc2n1)c1ccccn1 | 99.3%
17 | O=C(NCCc1ccccc1F)c1ccc2c(c1)OCCO2 | 99.8%
18 | C=CCn1c(C)cc(C(=O)CN2C(=O)c3ccccc3S2(=O)=O)c1C | 96.4%
19 | CN(C)CCCN(C(=O)c1ccc(S(=O)(=O)N2CCc3ccccc3C2)cc1)c1nc2ccc(F)cc2s1 | 98.9%
20 | O=C(Cn1ncc(Cl)c(Cl)c1=O)N1CCc2ccccc21 | 95.5%

Row | Structure (SMILES) | inhibition
21 | C(=N\Nc1nc2ccccc2[nH]1)/c1ccccn1 | 96.8%
22 | O=C(CCl)Nc1ccccc1Sc1ccc(Cl)cc1 | 100%
23 | CCc1ccc(C(=O)Nc2nc3ccccc3[nH]2)cc1 | 98.5%
24 | COCCn1c(C)cc(C(=O)COC(=O)c2cccc(O)c2)c1C | 97.1%
25 | C/C(=N\NC(=O)c1n[nH]c2c1CCC2)c1cccs1 | 94.4%
26 | CC(=O)n1cc(N(C(=O)CCl)c2ccc(C)cc2)c2ccccc21 | 95.3%
27 | C=C1CC2(OC1=O)c1ccccc1CCc1ccccc12 | 97.7%
28 | NC(C(=O)O)C1ON=C(Cl)C1O (stereo not given) | 9.67%
29 | COc1ccc(N(C(=O)CCl)C(C(=O)NC2CCCCC2)c2cccnc2)cc1 (stereo not given) | 94.1%
30 | CC1=CC2C(C(O)CC3(C)C2CC(C)C32OCOC23COCO3)C2(C)C/C(=C\O)C(=O)C=C12 (stereo not given) | 100%
31 | COc1ccc(OCc2cccc(C(=O)O)c2)cc1 | 89.6%
32 | O=C(Nc1ccccn1)c1cc2ccccc2o1 | 98.8%
33 | O=C(CN1C(=O)c2ccccc2S1(=O)=O)c1ccc2c(c1)OCCCO2 | 99.4%
34 | Cc1ccc(C(=O)Nc2ncc([N+](=O)[O-])s2)cc1 | 88.8%
35 | CCOc1ccc(NC(=O)c2ccccn2)cc1 | 95.5%
36 | COc1cccc(NC(=O)c2nc(S(C)(=O)=O)ncc2Cl)c1 | 99.1%
37 | CC(C)(C)C(=O)Nc1ccc(NC(=O)c2ccco2)nc1 | 100%
38 | C/C(=N/NC(=O)c1cc(C2CC2)[nH]n1)c1cccs1 | 96.2%
39 | Cc1ccccc1-c1nc(-c2ccccn2)no1 | 99.3%
40 | OCC1OC(n2ccc3c(NO)ncnc32)C(O)C1O (stereo not given) | 94.6%
